In the antibiotic and cytotoxicity screens of Wong et al. (2023) one finds cytotoxicity call data, which are given here for 66 compounds.

The whole screen tested about 39,000 compounds, of which about 3,300 (8.5%) were called active. Many of the other results were omitted from the sample, so actives are more common in it than they were.

In this experiment the test system is HepG2. Description: cytotoxicity call (relative viability < 0.9). The following applies: 10 µM.
With `C[C@H]1CN([C@@H](C)CO)C(=O)Cc2cc(N(C)C)ccc2O[C@@H]1CN(C)S(=O)(=O)c1ccc(Cl)cc1`, the cytotoxicity call is “inactive”.
Consider `C[C@@H]1CCCCO[C@@H](CN(C)S(=O)(=O)c2cccs2)[C@H](C)CN([C@@H](C)CO)C(=O)c2cc(NS(=O)(=O)c3cn(C)cn3)ccc2O1`, for which the cytotoxicity call was “inactive”.
The value for `CCCNC(=O)N1C[C@H](C)[C@H](OC)CN(C)C(=O)c2cc(NS(=O)(=O)CC(F)(F)F)ccc2OC[C@@H]1C` was “inactive”; that for `COc1ccc(-c2ccccn2)cc1` was “inactive”.
The value for `Cc1cc(O)c2c(c1)C(=O)c1cccc(O)c1C2=O` was “inactive”; that for `O=C(C[C@@H]1CC[C@H]2[C@@H](COC[C@H](O)CN2C(=O)c2ccc3c(c2)OCO3)O1)NCCN1CCCCC1` was “inactive”; that for `C[C@H]1CN([C@@H](C)CO)C(=O)c2c(c3ccccc3n2C)-c2ccccc2CO[C@@H]1CN(C)Cc1ccccc1` was “inactive”.
As to `CN(C)CC(=O)N1[C@@H](CO)[C@H](c2ccc(C3=CCCC3)cc2)C12CN(S(=O)(=O)Cc1ccccc1)C2`, the cytotoxicity call is “inactive”.
Regarding `C[C@H]1CCCCO[C@@H](CN(C)CC2CCCCC2)[C@@H](C)CN([C@@H](C)CO)C(=O)c2cc(NC(=O)C3CCCCC3)ccc2O1`, the cytotoxicity call is “inactive”.
The value for `C[C@@H]1CN([C@@H](C)CO)C(=O)c2cc(-c3cncnc3)cnc2O[C@@H]1CN(C)C(=O)CN1CCOCC1` was “inactive”.
The value for `C[C@@H]1CN([C@@H](C)CN=[N+]=[N-])C(=O)c2cc(NC(=O)Nc3ccccc3)ccc2O[C@@H](C)CCCCO[C@H]1CN(C)S(=O)(=O)c1ccc(F)cc1` was “active”.
Take `C[C@H]1CN([C@@H](C)CO)C(=O)Cc2cc(NC(=O)Cc3ccccc3)ccc2O[C@@H]1CN(C)S(C)(=O)=O`: the cytotoxicity call was “inactive”.
For `C[C@H](CO)N1C[C@H](C)[C@H](CN(C)C(=O)c2cnccn2)Oc2ncc(/C=C/c3ccccc3)cc2C1=O` the value was “inactive”; for `C[C@@H]1CN([C@H](C)CO)C(=O)c2cccc(NC(=O)Nc3ccc(C(F)(F)F)cc3)c2O[C@@H]1CN(C)CC1CCCCC1`, “active”.
For `Cl.Nc1ccn(C2OC(CO)C(O)C2(F)F)c(=O)n1` (stereo unspecified) the value was “active”; for `O=C(C[C@@H]1CC[C@@H]2[C@H](COC[C@@H](O)CN2C(=O)c2ccccc2)O1)NCCCN1CCOCC1`, “inactive”; for `COc1ccc(NC(=O)Nc2ccc3c(c2)C(=O)N([C@H](C)CO)C[C@H](C)[C@@H](CN(C)CC2CC2)OCCCC[C@H](C)O3)cc1`, “inactive”.
For `COc1ccc(S(=O)(=O)N(C)C[C@@H]2OCCCC[C@H](C)Oc3ccc(NC(=O)Nc4ccc(C(F)(F)F)cc4)cc3C(=O)N([C@H](C)CO)C[C@@H]2C)cc1`, the cytotoxicity call is “inactive”.
For `Cc1ccc(S(=O)(=O)Nc2cccc3c2O[C@H](CN(C)Cc2ccc(-c4ccccc4)cc2)[C@@H](C)CN([C@H](C)CO)C3=O)cc1` the value was “inactive”; for `OC[C@@H]1O[C@H](O)[C@H](O)[C@H](O[C@@H]2O[C@H](CO)[C@H](O)[C@H](O[C@@H]3O[C@H](CO)[C@@H](O)[C@H](O)[C@@H]3O)[C@H]2O)[C@H]1O`, “inactive”.
Take `C[C@@H]1CN([C@@H](C)CO)C(=O)c2cc(C#CC3(O)CCCC3)cnc2O[C@H]1CN(C)C(=O)Nc1ccc2c(c1)OCO2`: the cytotoxicity call was “inactive”.
For `C[C@@H]1COCCS(=O)(=O)N1C` the value was “inactive”; for `CNC(=O)C[C@H]1CC[C@H]2[C@@H](COC[C@@H](O)CN2C(=O)c2ccc3c(c2)OCO3)O1`, “inactive”.
For `C[C@@H]1CCCCO[C@H](CN(C)Cc2ccc(Cl)c(Cl)c2)[C@@H](C)CN([C@@H](C)CO)C(=O)c2cc(N(C)C)ccc2O1` the value was “inactive”; for `O=S(=O)([O-])c1cc(I)c(O)c2ncccc12.[Na+]`, “active”; for `Cc1ccc(S(=O)(=O)Nc2ccc3c(c2)C(=O)N([C@H](C)CO)C[C@H](C)[C@@H](CN(C)C(=O)c2ccccc2)OCCCC[C@@H](C)O3)cc1`, “inactive”.
In the case of `C=CC[C@@H](CC(=O)N(CCO)Cc1ccccc1)C(=O)N[C@@H](COC(=O)[C@H](CC=C)Cc1ccc(F)cc1)Cc1c[nH]c2ccccc12`, the cytotoxicity call was “active”.
For `C[C@@H]1CC=CC[C@@H](c2cccc(Cl)c2)NC(=O)[C@H](Cc2ccccc2)N(C)C(=O)c2ccccc2O1` the value was “inactive”; for `C[C@@H]1CN([C@@H](C)CO)C(=O)Cc2cc(NC(=O)CCC(F)(F)F)ccc2O[C@@H]1CN(C)Cc1ccc(Oc2ccccc2)cc1`, “active”; for `COc1ccc2c3c([nH]c2c1)[C@@H](CO)N(C[C@]13CN(Cc2nccs2)C1)S(=O)(=O)c1ccc(cc1)C`, “inactive”.
With `C[C@@H]1CN([C@@H](C)CO)C(=O)Cc2cc(NS(=O)(=O)c3cccs3)ccc2O[C@@H]1CN(C)Cc1ccc(Oc2ccccc2)cc1`, the cytotoxicity call is “inactive”.
Regarding `C[C@@H]1CN([C@@H](C)CO)C(=O)c2cc(NC(=O)Nc3ccc(C(F)(F)F)cc3)ccc2O[C@H]1CN(C)CC1CCCCC1`, the cytotoxicity call is “active”.
As to `C[C@@H]1CCCCO[C@@H](CN(C)C(=O)Nc2ccc(C(F)(F)F)cc2)[C@H](C)CN([C@@H](C)CO)C(=O)c2cc(NC(=O)Nc3ccc(F)cc3)ccc2O1`, the cytotoxicity call is “inactive”.
For `C[C@H](CO)N1C[C@H](C)[C@H](CN(C)S(=O)(=O)c2ccccc2F)Oc2ncc(C#Cc3cccnc3)cc2C1=O` the value was “inactive”; for `C[C@@H]1CCCCO[C@H](CN(C)Cc2ccccc2)[C@@H](C)CN([C@H](C)CO)C(=O)c2cc(NC(=O)NC3CCCCC3)ccc2O1`, “inactive”; for `C[C@@H]1CCCCO[C@H](CN(C)C(=O)Nc2cccc3ccccc23)[C@@H](C)CN([C@H](C)CO)C(=O)c2cc(N(C)C)ccc2O1`, “inactive”.
Consider `C[C@@H]1CN([C@@H](C)CO)C(=O)c2cc(NC(=O)Nc3ccc(C(F)(F)F)cc3)ccc2O[C@@H](C)CCCCO[C@H]1CN(C)Cc1ccncc1`, for which the cytotoxicity call is “inactive”.
As for `CNC[C@@H]1Oc2cc(C#CCN(C)C)ccc2S(=O)(=O)N([C@H](C)CO)C[C@@H]1C`, the cytotoxicity call was “inactive”.
For the compound `O=C1CCCNc2ccc(Cl)cc21`, the cytotoxicity call is “inactive”.
For `C[C@H]1CC[C@@H]2C(C(=O)O[C@H]3[C@H]4O[C@@]4(C)[C@H]4[C@@H](O[C@H]5O[C@@H](CO)[C@@H](O)[C@@H](O)[C@@H]5O)OC=C[C@@]34O)=CO[C@H](O[C@H]3O[C@@H](CO)[C@@H](O)[C@@H](O)[C@@H]3O)[C@@H]21` the value was “inactive”; for `C[C@@H]1CCCCO[C@H](CN(C)CC2CCCCC2)[C@H](C)CN([C@@H](C)CO)C(=O)c2cc(NC(=O)c3ccncc3)ccc2O1`, “inactive”.
For `Cc1ccc(S[C@]2(C(=O)NCC(F)(F)F)CC(=O)N(Cc3ccccc3)[C@@H]2c2ccc(CO)cc2I)cc1` the value was “inactive”; for `C[C@H](CO)N1C[C@H](C)[C@@H](CN(C)C(=O)Cc2ccccn2)Oc2ncc(C#CC3CCCCC3)cc2C1=O`, “inactive”.
On to `C[C@@H]1CN([C@@H](C)CO)S(=O)(=O)c2ccc(C#Cc3ccncc3)cc2O[C@H]1CN(C)C(=O)C1CCCCC1`, for which the cytotoxicity call was “active”.
The value for `C[C@@H]1CCCCO[C@H](CN(C)Cc2ccc(Cl)c(Cl)c2)[C@H](C)CN([C@@H](C)CO)C(=O)c2cc(NS(C)(=O)=O)ccc2O1` was “active”; that for `C[C@@H]1CN([C@@H](C)CO)C(=O)c2cccc(NS(=O)(=O)c3cccs3)c2O[C@H]1CN(C)Cc1ccc(-c2ccccc2)cc1` was “inactive”; that for `C[C@H](CO)N1C[C@H](C)[C@@H](CN(C)Cc2ccc(C(=O)O)cc2)Oc2ccc(NC(=O)Nc3ccc(C(F)(F)F)cc3)cc2CC1=O` was “inactive”.
On to `C[C@@H]1CCCCO[C@H](CN(C)C(=O)Nc2ccc(C(F)(F)F)cc2)[C@H](C)CN([C@@H](C)CO)C(=O)c2cc(NS(=O)(=O)c3ccc(F)cc3)ccc2O1`, for which the cytotoxicity call was “active”.
With `C[C@@H]1CCCCO[C@H](CN(C)C(=O)c2ccccc2)[C@@H](C)CN([C@H](C)CO)C(=O)c2cc(NS(=O)(=O)c3ccccc3)ccc2O1`, the cytotoxicity call is “inactive”.
For the compound `C[C@@H]1CCCCO[C@@H](CN(C)S(=O)(=O)c2ccc(Cl)cc2)[C@H](C)CN([C@H](C)CO)C(=O)c2cc(NC(=O)Nc3ccc(F)cc3)ccc2O1`, the cytotoxicity call was “active”.
In the case of `C[C@@H]1CN([C@@H](C)CO)C(=O)Cc2cc(NC(=O)NC3CCCCC3)ccc2O[C@@H]1CN(C)Cc1ccc(-c2ccccc2)cc1`, the cytotoxicity call was “inactive”.
As to `C[C@]12C[C@@H]3C[C@](C)(C1)C[C@@](N)(C3)C2`, the cytotoxicity call was “inactive”.
For `O=C(CCCCCC(=O)N/N=C/[C@H](O)[C@H](O)[C@@H](O)[C@@H](O)CO)NO` the value was “inactive”; for `CC=C(C)C(=O)O[C@H]1[C@H](OC(C)=O)[C@]2(CO)[C@H](O)C[C@]3(C)C(=CC[C@@H]4[C@@]5(C)CC[C@H](O[C@@H]6O[C@H](C(=O)O)[C@@H](O[C@@H]7O[C@H](CO)[C@@H](O)[C@H](O)[C@H]7O)[C@H](O)[C@H]6O[C@@H]6O[C@H](CO)[C@@H](O)[C@H](O)[C@H]6O)[C@](C)(CO)[C@@H]5CC[C@]43C)[C@@H]2CC1(C)C`, “active”.
The value for `C[C@@H]1CN([C@@H](C)CO)C(=O)c2cccc(NC(=O)Nc3ccccc3)c2O[C@@H]1CN(C)Cc1ccc(Cl)c(Cl)c1` was “inactive”; that for `C[C@@H]1CN([C@H](C)CO)C(=O)c2cc(NC(=O)Nc3ccc4c(c3)OCO4)ccc2O[C@@H]1CN(C)Cc1ccc(Cl)c(Cl)c1` was “inactive”.
Regarding `NC(=O)COc1ccccc1`, the cytotoxicity call was “inactive”.
The value for `C[C@@H]1CN([C@H](C)CO)C(=O)c2ccccc2-c2ccccc2CO[C@H]1CN(C)C(=O)Nc1ccccc1C(F)(F)F` was “inactive”; that for `C/C=C/c1ccc([C@@H]2[C@H](CO)N(S(=O)(=O)Cc3ccccc3)C23CN(C(=O)C2CCOCC2)C3)cc1` was “inactive”; that for `CC(C)N(C)C(=O)c1cccc(NC(=O)c2ccncc2)c1OCCCN(C)Cc1ccc(Oc2ccccc2)cc1` was “inactive”.
In the case of `Cn1cnc(CCNC(=O)C[C@@H]2CC[C@H]3[C@@H](COC[C@H](O)CN3C(=O)Nc3ccc(Cl)cc3)O2)c1`, the cytotoxicity call is “inactive”.
For `CO[C@H]1CN(C)C(=O)c2cc(NC(=O)CC(F)(F)F)ccc2OC[C@H](C)N(C(=O)C2CCOCC2)C[C@@H]1C` the value was “inactive”; for `COc1ccc(S(=O)(=O)Nc2ccc3c(c2)C(=O)N([C@H](C)CO)C[C@H](C)[C@H](CN(C)Cc2ccc(Cl)c(Cl)c2)OCCCC[C@H](C)O3)cc1`, “inactive”.
For `CO[C@@H](C(=O)N(C)C[C@@H]1OCc2ccccc2-c2c(n(C)c3ccccc23)C(=O)N([C@@H](C)CO)C[C@H]1C)c1ccccc1` the value was “inactive”; for `C[C@@H]1CN([C@H](C)CO)C(=O)c2cc(NC(=O)CCN3CCOCC3)ccc2O[C@H]1CN(C)C(=O)Nc1ccc2c(c1)OCO2`, “active”; for `COc1ccc(CN(C)C[C@@H]2Oc3c(NC(=O)Nc4cccc5ccccc45)cccc3C(=O)N([C@@H](C)CO)C[C@@H]2C)cc1`, “inactive”.
